IL-1B inflam inh: qHTS for Inhibitors of Inflammasome Signaling: IL-1-beta AlphaLISA Primary Screen; hit rate 4.7% among 360,000; THP-1 LPS/ATP IL-1B secretion, AlphaLISA, 16 h; hits give low values; activity change, % at 57.5 µM; AID 743279, 2014; in the data active = activity change below about -50%; inconclusive = mostly about -30% to -49%
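Secreted IL-1B measured by AlphaLISA bead assay after 16 h compound exposure of THP-1 cells; compounds (final up to 57.5 uM) added 1 h before LPS (250 ng/mL) and ATP (1.25 mM) stimulation; lower signal means less secretion.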
TDP1 inh: qHTS Assay for Inhibitors of Tyrosyl-DNA Phosphodiesterase (TDP1); Tyrosyl-DNA phosphodiesterase 1 (Homo sapiens), Q9NUW8; recombinant TDP1, AlphaScreen DNA substrate cleavage; Potency, µM (doses to about 130 µM), usual class: inhibitors; hit rate 0.28% among 350,000; AID 485290, 2010; note: nearly all actives have a fitted effect of over 40% in size
Target sequence (Q9NUW8 whole entry, looked up): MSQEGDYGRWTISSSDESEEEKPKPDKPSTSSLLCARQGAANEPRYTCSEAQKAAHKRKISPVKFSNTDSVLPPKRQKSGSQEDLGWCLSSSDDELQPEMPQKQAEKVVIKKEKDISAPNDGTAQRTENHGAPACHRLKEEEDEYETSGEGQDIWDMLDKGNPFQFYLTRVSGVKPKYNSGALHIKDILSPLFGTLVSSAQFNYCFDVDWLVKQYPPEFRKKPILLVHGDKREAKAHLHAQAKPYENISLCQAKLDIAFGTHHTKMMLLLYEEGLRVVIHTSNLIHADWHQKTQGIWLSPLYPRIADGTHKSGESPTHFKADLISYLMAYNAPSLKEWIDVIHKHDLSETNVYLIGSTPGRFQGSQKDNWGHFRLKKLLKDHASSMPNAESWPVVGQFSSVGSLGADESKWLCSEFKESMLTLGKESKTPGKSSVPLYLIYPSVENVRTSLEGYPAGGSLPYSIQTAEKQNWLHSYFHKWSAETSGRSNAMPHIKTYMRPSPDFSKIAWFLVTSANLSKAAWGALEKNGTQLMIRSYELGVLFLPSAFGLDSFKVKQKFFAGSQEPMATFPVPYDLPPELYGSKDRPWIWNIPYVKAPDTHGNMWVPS
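Here, a 5' biotin and 3' phosphotyrosine-FITC DNA oligonucleotide reports Tdp1 activity: intact substrate bridges AlphaScreen beads, while cleavage leaves a 3' phosphate and drops signal. All incubations at room temperature.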
TDP1 cell noCPT: qHTS for Inhibitors of human tyrosyl-DNA phosphodiesterase 1 (TDP1): qHTS in cells in absence of CPT | DT40 Tdp1-/- hTDP1 cells, no CPT, ATP luminescence, 48 h | Potency, µM (doses to about 46.2 µM), hits mostly inhibitors | hit rate 15% among 420,000 | AID 686978, 2013; note: nearly all actives have a fitted effect of over 55% in size
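Cells were dispensed at 400 per well, compounds added by pin tool, plates incubated ≥48 hr at 37 °C, then CellTiter-Glo added for 30 min at room temperature before luminescence reading. Line: DT40 Tdp1-/- complemented with hTDP1; camptothecin omitted.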
CtBP-E1A blk: qHTS Assay for Inhibitors of the CtBP/E1A Interaction. CtBP / adenovirus E1A interaction (AlphaScreen). AlphaScreen GST-E1A/His-CtBP binding, 1536-well; hits give low values. activity change, % (test concentration not listed). hit rate 0.49% among 340,000. AID 651724, 2012; in the data active = activity change below about -65%; inconclusive = mostly about -30% to -63%
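AlphaScreen with 125 nM GST-E1A and 125 nM His-CtBP (5X stocks) in Tris pH 8.0, 300 mM NaCl, BSA, Tween 20, TCEP. Compounds preincubated 2 h at 37 deg C, then glutathione donor/nickel acceptor beads added for 1 h at 37 deg C in dark.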
Six1-Eya2 inh: qHTS Assay for Inhibitors of the Six1/Eya2 Interaction | AID 651725, 2012 | AlphaScreen GST-Six1/His-Eya2 binding, biochemical; hits give low values | activity change, % (test concentration not listed) | hit rate 0.56% among 360,000; in the data active = activity change below about -65%; inconclusive = mostly about -30% to -63%
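AlphaScreen with GST-Six1 and His-Eya2 (5X mix: 250 nM and 500 nM), glutathione donor and nickel acceptor beads; buffer 50 mM Tris pH 8.0, 300 mM NaCl, 1 mM TCEP; 1 h at 37 C in the dark.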
DT40 TDP1 CPT: qHTS for Inhibitors of human tyrosyl-DNA phosphodiesterase 1 (TDP1): qHTS in cells in presence of CPT | AID 686979, 2013 | Potency, µM (series often up to 46.2 µM), actives largely listed as inhibitors | chicken DT40 Tdp1-/-;hTDP1 cells + 20 nM CPT, ATP luminescence, 48 h | hit rate 12% among 420,000; note: nearly all actives have a fitted effect of over 55% in size
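Chicken DT40 Tdp1-/- cells complemented with human TDP1, 400 cells/well, exposed to compounds plus 20 nM camptothecin for at least 48 h at 37 C; viability read as ATP content by CellTiter-Glo luminescence.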
A number is an active result; n = inactive; u = inconclusive; x = no result shown; [ ] = remark or other dose. Rows were chosen to be rich in hits. Some 18% of all compounds tested hit in one or more screens of this group. Unless noted, calls come from the whole dose curve; as a rule, active = well fitted curve in the direction sought with a large enough effect; inconclusive = small, poorly fitted or top-dose-only effect, or another doubt; inactive = no such curve, though single readings can be large; an effect the other way counts as inactive or inconclusive.

SMILES | IL-1B inflam inh | TDP1 inh | TDP1 cell noCPT | CtBP-E1A blk | Six1-Eya2 inh | DT40 TDP1 CPT
Cc1ccc(-n2nc(C(=O)c3ccccc3)n3c(=O)c(Cc4ccccc4)nnc23)cc1 | n | x | 12µM | n | n | u
COc1cc(-c2nccc3cc4c(cc23)OCO4)cc(OC)c1OC | n | x | 4.6µM | n | n | 5.8µM
CCCCc1ccc(NC(=S)NCCc2ccc(F)cc2)cc1 | -109.5 | n | u | n | n | u
Cc1ccc2nc(SCC(=O)N3N=C(c4cccs4)CC3c3ccc(F)cc3)nc(=O)n2c1 (stereo not drawn) | u | x | u | n | n | n
O=C(Nc1ccc(Br)cc1Cl)N1CCOCC1 | n | n | n | x | n | n
O=C(NC(=Nc1ccccc1)N1CCOCC1)Nc1ccccc1 | n | n | n | n | n | n
CN1C(=O)c2ccc(NC(=O)c3ccc(N4CCCCC4)c([N+](=O)[O-])c3)cc2C1=O | n | n | u | n | n | 23µM
CCCN1CCC(=O)N(C(CSc2ccc(Br)cc2)Cc2ccccc2)CC1 (stereo not drawn) | x | n | x | x | x | x
Cc1ccccc1NC(=S)NC(=O)c1cncc(Br)c1 | n | n | n | n | n | n
Cc1nnc(N2CCC(C(=O)NC3CCC(C)CC3)CC2)c2nn(-c3ccc(Cl)cc3)c(C)c12 (stereo not drawn) | n | n | n | x | n | n
COCCn1c(=N)c(C(=O)NCC2CCCO2)cc2c(=O)n3ccccc3nc21 (stereo not drawn) | x | x | n | x | x | n
C/C(Cn1nc([N+](=O)[O-])cc1C)=N\NC(=O)c1cccc(Br)c1 | n | n | n | n | n | n
CCOc1ccc(C(=O)c2cn(CC(=O)Nc3cc(OC)cc(OC)c3)c3ccc(F)cc3c2=O)cc1 | x | n | 20.6µM | x | x | u
NC(=O)COC(=O)c1c2c(nc3ccccc13)CCC2 | n | n | n | n | n | n
C[C@H]1COC(=O)[C@H](CC(=O)OC(C)(C)C)C/C=C\C[C@H](CC(=O)N(CCO)Cc2ccccc2)C(=O)N1 | n | n | n | n | n | n
COc1ccccc1Nc1nc(NCCCN(C)C)nc(N)c1[N+](=O)[O-] | -63 | n | u | n | n | n
Cc1cc(Sc2nc(NC(C)(C)C)nc(N3CCOCC3)n2)nc(Cl)n1 | n | n | n | n | n | n
COc1ccccc1OCCn1c(C(C)O)nc2ccccc21 (stereo not drawn) | n | n | n | n | n | n
O=C(Nc1nc(-c2ccccc2)cs1)c1ccco1 | -59 | x | u | n | n | u
COc1cc2ncnc(NCc3cccc(Cl)c3)c2cc1OC | n | n | 15µM | n | n | 15µM
CC(=O)N1c2ccc(S(=O)(=O)NCCc3cccc(C)c3)cc2CC1C (stereo not drawn) | x | n | 14.6µM | x | x | 14.6µM
CC(=O)Nc1ccc(-c2ccnc3c2CC(C)(C(=O)Nc2ccc(C(C)C)cc2)O3)cc1 (stereo not drawn) | -84 | x | 21µM | n | n | 23µM
COc1cc(C(=O)N2CCN(C(=O)c3cc(-c4ccc(Br)cc4)n[nH]3)CC2)cc(OC)c1OC | n | n | 26µM | x | n | 21µM
CC(C(=O)Nc1ccc(O)cc1)c1cccc(C(=O)c2ccccc2)c1 (stereo not drawn) | -50.6 | n | 20.6µM | x | n | u
Cc1ccc(N2CC(C(=O)Nc3ccc(N(C)C)cc3)CC2=O)cc1C (stereo not drawn) | n | n | n | n | n | n
SMILES | IL-1B inflam inh | TDP1 inh | TDP1 cell noCPT | CtBP-E1A blk | Six1-Eya2 inh | DT40 TDP1 CPT
CC(C)c1cccc(-c2ccc3c(c2)S(=O)(=O)c2cccc(C(=O)NC4CCCC4)c2C3=O)c1 | n | n | n | n | n | u
COc1cc(C(=O)N/C(=C\c2cn(C)c3ccccc23)C(=O)NCCCn2ccnc2)cc(OC)c1OC | n | n | n | n | n | n
COc1cc(Cl)c(C)cc1NC(=S)NN | n | n | 18.4µM | n | n | u
c1c2c(cc3sc(N4CCOCC4)nc13)OCCO2 | n | n | 18µM | n | n | u
CCOc1ccccc1NC(=O)C1CCCCN1S(=O)(=O)c1ccccc1 (stereo not drawn) | n | n | 20.6µM | n | n | u
Cc1cccc(C)c1OC(=O)c1ccccc1 | n | x | n | n | n | n
O=C(c1ccc2c(c1)N(Cc1cccc(Cl)c1)C(=O)c1ccccc1S2(=O)=O)N1CCCC1 | x | n | 21µM | x | x | 23µM
Cc1cccc(OCc2nc(CC(=O)Nc3ccc(Cl)cc3)cs2)c1 | x | n | u | x | x | 21µM
CC(C)CN(C(=O)Cn1c(C(F)(F)F)nc2ccccc21)C1CCS(=O)(=O)C1 (stereo not drawn) | n | x | n | n | n | n
CCCCn1nnnc1NCc1cccnc1 | n | n | 13µM | n | n | 8.2µM
CCN(CC)CCNC(=O)c1ccc2c(c1NCCO)C(=O)c1ccccc1C2=O | -53.3 | n | 14.6µM | x | u | 16.4µM
COc1cccc(C(NC(C)=O)c2nc(-c3cccc(C(F)(F)F)c3)cs2)c1 (stereo not drawn) | n | x | u | n | n | u
O=C(CSc1cc(Cl)ccc1Cl)NCC1CCCO1 (stereo not drawn) | n | n | n | n | n | n
CC(C)(C)OC(=O)N(CCc1ccccc1)Cc1cccc(OCc2cccc(NC(=O)C3CC3)c2)c1 | u | x | u | n | n | u
CCC(C(=O)Nc1ccccc1OC)n1c(C(=O)OC)cc2ccsc21 (stereo not drawn) | -57 | n | u | n | n | 21µM
Cc1ccccc1OCC(O)CN1CCN(CC(O)COc2ccccc2C)CC1 (stereo not drawn) | n | n | u | n | n | u
O=C(Nc1ccccc1C(=O)O)c1cccc(F)c1 | n | x | n | n | n | n
CCCCOc1cccc(C2c3c(oc4ccccc4c3=O)C(=O)N2c2ccccn2)c1 (stereo not drawn) | x | n | n | x | x | n
Cc1ccccc1Nc1nnc(-c2ccc(C)c(S(=O)(=O)NCC3CCCO3)c2)c2ccccc12 (stereo not drawn) | x | x | 13µM | x | x | u
NC(N)=NC(N)=Nc1cccc(Cl)c1 | n | n | 21.1µM | n | n | u
Nc1nc(-c2ccccc2)cn1/N=C/c1ccccc1 | u | n | 23.1µM | n | n | u
O=C(CCNc1ccc(F)c(Cl)c1)c1ccco1 | -101.2 | n | 6.51µM | n | n | 3.66µM
COc1ccccc1C=NNC(=O)c1ccncc1 | n | x | n | n | n | n
COc1ccc(NC(=O)C2(C)CCN2C(=O)C(C)C)cc1F (stereo not drawn) | n | x | n | n | n | n
COc1ccc(C(=O)NN2CCCCC2)cc1OC | n | n | n | n | n | n

Assay outcomes from PubChem.
